Results as given in PubChem BioAssay (Tox21).
Records with an inconclusive call do not appear. Values without a mark were called inactive. Active and inactive are the calls of the source. Calls come from the whole dose curve.

molecular target: Beta-2 adrenergic receptor (Homo sapiens) (UniProt P07550); test: Adrenergic beta2 receptor (ADRB2) small molecule antagonists, cell-based qHTS assay (AID 1963592); settings: CHO-ADRB2 cells, isoproterenol-stimulated cAMP HTRF ratio, 0.5 h; series mostly up to 92.4 µM; activity change, negative = inhibition: at the top concentration; note: nearly all actives have a fitted effect of over 50% in size
From the text: U.S. Tox21 Program National Center for Advancing Translational Sciences [NCATS] Division of Preclinical Innovation [DPI] U.S. Environmental Protection Agency [EPA] National Institutes of Environmental Health Sciences [NIEHS] National Toxicology Program [NTP] U.S. Food and Drug Administration [FDA] Tox21 Assay Overview: Beta adrenergic receptors (Beta-ARs) belong to the G-protein coupled receptor (GPCR) superfamily, includes three subtypes - beta1, beta2, and beta3. Beta1-AR is the predominant receptor subtype expressed in the heart, and beta2-AR is expressed in the kidney, lung, blood vessel and in the heart, and beta3 is found in the adipocytes. Beta1 and 2 ARs couple to Gs protein and elevate cyclic adenosine mono phosphate (cAMP), which activates protein kinase A and leads to the downstream signaling responsible for the physiological actions. Beta-AR agonists or antagonists are the most prescribed therapeutic agents for heart failure and asthma, and these were one of the first target receptors for the rational drug design. Tox21 10K compound library was screened using the cAMP-Gs dynamic assay (Cisbio Bioassays, Shelton, CT) to identify agonists/antagonists of the Gs-coupled human adrenergic, beta2 receptor (ADRB2) in the CHO-ADRB2 cell line (Codex BioSolutions, Inc. Gaithersburg, MD), which stably over-expresses ADRB2. The principle of cAMP-Gs dynamic assay is based on HTRF technology, which facilitates the fluorescence resonance energy transfer (FRET) between donor Europium cryptate and acceptor d2-labeled cAMP. The cAMP generated within cells competes with the red acceptor, d2-labled cAMP, for binding to the monoclonal anti-cAMP-cryptate (Europium donor). An increase in intracellular cAMP leads to the disruption of FRET signal, and the signal is inversely proportional to the cAMP concentration. Propranolol HCl (Sigma-Aldrich, St. Louis, MO) was used as a positive control in the screening.
Tox21 Assay Protocol Summary: CHO-ADRB2 cells were dispensed at 1,000/well in 4uL assay medium into white/solid 1536-well plates (Greiner Bio-One North America Inc., Monroe, NC) using a Multidrop Combi dispenser (ThermoFisher Scientific, Waltham, MA). The assay plates were incubated at 37C and 5% CO2 for an overnight (18-20hr). Then positive control and test compounds dissolved in DMSO were transferred to the assay plates at 23nL using a Pintool station (Wako, San Diego, CA). Following the compound and positive control transfer, 1uL agonist-stimulation mix containing 1nM Isoproterenol HCl, 100uM IBMX and 25uM Ro-20-1724 was added to each well of the assay plates using BioRAPTR Flying Reagent Dispenser (FRD, Beckman Coulter, Brea, CA). The assay plates were incubated at room temperature for 0.5hr. Then 2.5ul each d2-labled cAMP and anti-cAMP-cryptate solutions were added separately to each well of the assay plates using an FRD and the assay plates were incubated at room temperature for 1hr. The fluorescence signal was measured at two different wavelengths (665nm and 615nm) using an Envision plate reader (Perkin Elmer, Shelton, CT). Data were expressed as the ratio of 665 nm/615 nm.
% is set by controls: 0 for no effect and ±100 for the full control effect; potency is the fitted concentration of half-maximal effect.

Beta-2 adrenergic receptor (Homo sapiens), sequence (P07550 whole entry, looked up): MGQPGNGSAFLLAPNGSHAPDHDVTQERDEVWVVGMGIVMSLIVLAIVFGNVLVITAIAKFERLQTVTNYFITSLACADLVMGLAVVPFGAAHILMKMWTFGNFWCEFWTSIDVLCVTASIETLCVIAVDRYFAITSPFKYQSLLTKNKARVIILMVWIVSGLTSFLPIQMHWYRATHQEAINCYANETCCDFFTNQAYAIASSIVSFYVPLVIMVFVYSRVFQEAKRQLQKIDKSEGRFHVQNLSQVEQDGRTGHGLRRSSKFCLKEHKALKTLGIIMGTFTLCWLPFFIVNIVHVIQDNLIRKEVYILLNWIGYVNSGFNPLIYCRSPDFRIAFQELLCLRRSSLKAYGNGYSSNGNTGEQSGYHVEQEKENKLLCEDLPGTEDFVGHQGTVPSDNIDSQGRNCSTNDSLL

Row | SMILES | activity change, negative = inhibition | Potency
1 | CCn1cc(C(=O)O)c(=O)c2cc(F)c(N3CCNCC3)cc21 | 2.73% [at 42.5 µM] | 
2 | Oc1ccccc1C=NCc1ccccc1 | -2.44% [at 42.5 µM] | 
3 | Cc1ccco1 | 7.78% | 
4 | CCCN(CCC)C(=O)C(CCC(=O)O)NC(=O)c1ccccc1 (stereo not given) | 3.7% [at 42.5 µM] | 
5 | c1ccc(COCc2ccccc2)cc1 | 2.84% | 
6 | CCN(CC)C(=O)/C(C#N)=C/c1cc(O)c(O)c([N+](=O)[O-])c1 | 6.12% [at 42.5 µM] | 
7 | C[C@@H]1C[C@H]2[C@@H]3CCC4=CC(=O)C=C[C@]4(C)[C@@]3(F)[C@@H](O)C[C@]2(C)[C@H]1C(=O)CO | 1.33% [at 42.5 µM] | 
8 | NNc1nnc(NN)c2ccccc12 | 5.21% [at 42.5 µM] | 
9 | CCc1ccc(O)c(OC)c1 | -3.4% | 
10 | CS(=O)(=O)c1ccc(-c2cn3ccccc3n2)cc1 | 1.45% [at 42.5 µM] | 
11 | O=C1[C@H](CC[C@H](O)c2ccc(F)cc2)[C@@H](c2ccc(O)cc2)N1c1ccc(F)cc1 | -6.78% [at 42.5 µM] | 
12 | CC(C)OC(=O)c1cc2c(OCC(O)CNC(C)(C)C)cccc2[nH]1 (stereo not given) |  | 3.3 nM (active)
13 | CCOC(=O)C(=O)OCC | 7.8% | 
14 | O=C(O)CP(=O)(O)O | 1.96% [at 42.5 µM] | 
15 | CCn1nc(Cc2ccccc2)cc1C1CCN(C[C@H]2C[C@H](N(C)[C@@H](C(=O)O)C(C)C)C[C@@H]2c2cccc(F)c2)CC1 | -13.2% | 
16 | OCCCCCCO | 6.02% | 
17 | CCCCOCCOC(=O)COc1ccc(Cl)cc1Cl | 4.77% | 
18 | CCOC(=O)CC#N | 1.46% | 
19 | O=[N+]([O-])c1c(Cl)cc(Cl)cc1Cl | 1.83% | 
20 | CCCCNS(=O)(=O)c1ccc(C)cc1 | -5.8% | 

Row | SMILES | activity change, negative = inhibition | Potency
21 | CCC(=O)O[C@]1(C(=O)CCl)[C@@H](C)C[C@H]2[C@@H]3CCC4=CC(=O)C=C[C@]4(C)[C@@]3(F)[C@@H](O)C[C@@]21C | -7.99% [at 42.5 µM] | 
22 | CCOC(=O)C1CC(=O)C(=C(O)C2CC2)C(=O)C1 (stereo not given) | -1.52% | 
23 | C=Cc1ccccc1C=C | 5.36% [at 240 µM] | 
24 | CCNC(=O)NCCCOc1cccc(CN2CCCCC2)c1 | -8.16% [at 42.5 µM] | 
25 | Cc1cc(C)c(O)c(C(C)(C)C)c1 | -20.6% | 
26 | O=C(CS)Nc1ccccc1 | 0.129% [at 42.5 µM] | 
27 | COc1cc(O)cc(O)c1 | -2.25% [at 42.5 µM] | 
28 | C=C(C)C1CC=C(C)C(O)C1 (stereo not given) | -9.54% | 
29 | Clc1nc(C(Cl)(Cl)Cl)c(Cl)c(Cl)c1Cl | -9.5% | 
30 | CN1CCCN=C1COC(=O)C(O)(c1ccccc1)C1CCCCC1 (stereo not given) | 2.47% [at 42.5 µM] | 
31 | O=C(CCCCCCCCc1cccnc1)N1CCC(C=C(c2ccccc2)c2ccccc2)CC1 | -21% | 
32 | CCCCCCCC[N+](CCCCCCCC)(CCCCCCCC)CCCCCCCC | -0.876% | 
33 | COC(=O)C1CC(=O)C(C(=O)OC)CC1=O (stereo not given) | 3.63% [at 8.39 µM] | 
34 | C[C@@H]1C[C@H]2[C@@H]3CCC4=CC(=O)C=C[C@]4(C)[C@@]3(F)[C@@H](O)C[C@]2(C)[C@@]1(O)C(=O)COP(=O)(O)O | 13.3% | 
35 | CCCCCCC(=O)OCC | -6.44% | 
36 | CC1=CC[C@H](C(C)C)C=C1 | -0.0988% | 
37 | CCOCC(O)COc1ccc(NC(=O)CC[S+](C)C)cc1 (stereo not given) | -0.887% [at 42.5 µM] | 
38 | CCc1cccc(C)c1 | -0.377% | 
39 | C[n+]1ccccc1/C=N/O | -2.22% [at 42.5 µM] | 
40 | CCC(=O)CC(C)CC (stereo not given) | 7.63% [at 0.349 µM] | 
